Data on 64 molecules can be found in PubChem BioAssay AID1530 (NMMLSC, 2009).

Structures are written as SMILES. In all, about 290,000 compounds went through this assay and about 1,000 (0.34%) were called active. Cut-off read from the data, not from the text of the source: active = percent response above about 24% (passing the limit was not always enough); inactive = the rest. Only a selection was taken, and actives are over-represented in it overall.

The experiment concerns MEKK2 (MAP3K2) mutant PB1 domain binding to MEK5, human. Kind of experiment: MEK5 binding signal on mutant MEKK2 PB1, primary screen, biochemical, multiplex bead flow cytometry, Alexa488-MEK5 (AID 1530). The note with it: at 10 µM, stronger effect = higher value.
In the case of `CN(C)CCCNC(=S)N1CCN(c2nc(-c3ccccc3)cs2)CC1`, the percent response was 25% (active).

In the case of `C/C(=N\NC(=O)COc1ccc(C)cc1[N+](=O)[O-])c1ccc2c(c1)OCCO2`, the percent response is 1% (inactive).

With `Cc1cccc(Nc2nc(NCCO)nc(N3CCCC3)n2)c1`, the percent response is 4% (inactive).

For `O=S(=O)(Cc1nnnn1-c1ccc(Br)cc1)c1ccc(F)cc1`, the percent response is 7% (inactive).

Consider `O=C(Nc1ccc(Cl)cn1)c1cnn2cccnc12`, for which the percent response was 26% (active).

With `CC1Sc2ccc(S(=O)(=O)CCC(=O)NCc3ccccc3Cl)cc2NC1=O` (centres undefined), the percent response was 11% (inactive).

As to `NS(=O)(=O)c1ccc2nc(NC(=O)C3=COCCO3)sc2c1`, the percent response is -4% (inactive).

Take `CCOC(=O)N1CCN(C(=O)C2CCN(S(=O)(=O)c3cc(Cl)ccc3OCC)CC2)CC1`: the percent response was 5% (inactive).

As to `COc1ccc(NC(=O)C2=CC(c3ccc(OC)c(OC)c3)=NS(=O)(=O)N2C)cc1`, the percent response is -4% (inactive).

On to `Cc1ccc(C(NC(=O)N2CCCC2)C(Cl)(Cl)Cl)cc1F` (centres undefined), for which the percent response was -1% (inactive).

For the molecule `Cc1ccc(NC(=O)COC(=O)C2C3CC4OC(=O)C2C4C3)cc1Cl` (centres undefined), the percent response is 5% (inactive).

On to `O=S(=O)(NC1CCCCC1N1CCC(O)CC1)c1ccc(Cl)cc1` (centres undefined), for which the percent response is 2% (inactive).

As for `CCOc1cc(CN2CCN(C(=O)CC(C)C)CC2)ccc1OC`, the percent response was 2% (inactive).

For the molecule `CC(C)(c1ccccc1)c1ccc(OCCN)cc1`, the percent response is 0% (inactive).

`Nc1nc(Nc2ccccc2)nc(NCCO)c1[N+](=O)[O-]`: the percent response was -1% (inactive).

As to `Cc1cc(C)n(CC(O)COc2ccc(C(C)(C)C)cc2)n1` (centres undefined), the percent response is -1% (inactive).

With `CC1CCN(CC(=O)Nc2nccs2)CC1`, the percent response is 3% (inactive).

In the case of `Cc1ccc2nc(-c3ccc(NC(=O)CN(C)S(=O)(=O)c4ccccc4)cc3)sc2c1`, the percent response is -5% (inactive).

Take `COc1ccc(C2NC(=O)C(=O)/C2=C(\O)c2ccc(Cl)cc2)cc1OC` (centres undefined): the percent response is 5% (inactive).

In the case of `COCCCNC(=O)/C(C#N)=C/c1c(N2CCCCCC2)nc2ccccn2c1=O`, the percent response is 5% (inactive).

For `O=C(CC1SCCNC1=O)Nc1ccc(Cl)c(Cl)c1` (centres undefined), the percent response was 174% (active).

In the case of `CCc1ccc2nc(N(CCCN(C)C)C(=O)c3ccc4c(c3)OCCO4)sc2c1`, the percent response was 3% (inactive).

Take `CNc1nc2c(C)cccn2c(=O)c1C=Nc1ccc(OC)cc1`: the percent response is 0% (inactive).

As to `CCOC(=O)C1Nc2ccc(C(F)(F)F)cc2C2C=CCC12` (centres undefined), the percent response was 0% (inactive).

As to `CCCN(CCC)c1nc2c(C)cccn2c(=O)c1/C=C1/SC(=S)N(Cc2ccco2)C1=O`, the percent response is 147% (active).

As to `COCCN1CCN(C(=O)c2cc(COc3ccc(F)cc3Cl)on2)CC1`, the percent response is 7% (inactive).

Consider `CN(C)CCCNC(=S)NCc1ccc(Cl)cc1`, for which the percent response was 13% (inactive).

Regarding `COCCCNC(=S)N1CCN(c2nc(-c3cccc(OC)c3)cs2)CC1`, the percent response was -4% (inactive).

With `CC(=O)Nc1ccc(-c2nc3ccccc3o2)cc1`, the percent response was 28% (active).

On to `Cc1ccc(C)c(S(=O)(=O)Nc2cccc(-n3cnnn3)c2)c1`, for which the percent response was -1% (inactive).

As to `CCN1CCN(CCNC(=O)c2ccc3c(c2)NC(=O)/C(=C\c2ccc(OC)c(OC)c2)S3)CC1`, the percent response is 17% (inactive).

On to `CN1C(=O)/C(=C/c2ccc(C(=O)NC3CCCC3)cc2)Oc2ccccc21`, for which the percent response was 2% (inactive).

Consider `CC1COc2ccccc2N1C(=O)c1ccc(F)cc1` (centres undefined), for which the percent response was 1% (inactive).

With `Cn1c(Nc2cccc(Cl)c2)nc2ccccc21`, the percent response was 4% (inactive).

As for `CC(C)CC(=O)N1CCN(Cc2ccccc2Br)CC1`, the percent response is 24% (active).

For `O=c1[nH]c(N2CCOCC2)nc2ccccc12`, the percent response is 5% (inactive).

For `Cc1c(CCOC(=O)c2cc([N+](=O)[O-])ccc2Cl)sc[n+]1CCCCS(=O)(=O)[O-]`, the percent response is -1% (inactive).

Take `COc1ccc(CC(=O)Nc2cc(S(=O)(=O)N3CCCCC3)ccc2N2CCN(C)CC2)cc1`: the percent response was -1% (inactive).

Regarding `COCCNC(=O)/C(C#N)=C/c1cccc(OCc2ccccc2)c1`, the percent response was 2% (inactive).

As for `CCN(CC)CCN(C(=O)c1ccc(S(=O)(=O)N2CCOCC2)cc1)c1nc2cc3c(cc2s1)OCCO3`, the percent response was 11% (inactive).

Turning to `C#CCOCCOCCOCCNc1nc(N2CCN(C(=O)[C@H](CCC(=O)O)n3cc(C(N)CO)nn3)CC2)nc(N2CCN(C(=O)[C@H](Cc3ccc(O)cc3)n3cc(C(N)[C@H](C)CC)nn3)CC2)n1` (some centres undefined), the percent response is 1% (inactive).

In the case of `CC1(C)Cc2ccccc2/C(=C/C(=O)c2ccccc2)N1`, the percent response was 3% (inactive).

With `CCOC(=O)CC1C(=O)NCCN1c1nc2c(C)cccn2c(=O)c1/C=C1\SC(=S)N(C(C)CC)C1=O` (centres undefined), the percent response is -23% (inactive).

Take `CCCn1c(=N)n(CC(=O)c2ccc(Cl)c(Cl)c2)c2ccccc21`: the percent response was 29% (active).

On to `O=C(CCN1C(=O)c2ccccc2C1=O)NCCN1CCOCC1`, for which the percent response was -3% (inactive).

In the case of `Cn1c(=NC(=O)CSCC(=O)N2CCCCC2)sc2ccccc21`, the percent response was 28% (active).

On to `Cc1cccc(NC(=O)Nc2cccc(Oc3c(F)c(F)c(F)c(F)c3F)c2)c1`, for which the percent response is 56% (active).

Consider `O=C(CC1SCCNC1=O)Nc1ccc(Cl)cc1` (centres undefined), for which the percent response was -10% (inactive).

As for `Cc1cccc(CCNC(=O)Cn2ncc3c([nH]c4ccc(C)cc43)c2=O)c1`, the percent response is -4% (inactive).

On to `Cc1cccc(NC(=O)Cc2ccc(Br)cc2)n1`, for which the percent response is 4% (inactive).

Consider `O=C(Nc1cccnc1)c1ccc(Cl)cc1[N+](=O)[O-]`, for which the percent response is 2% (inactive).

Turning to `O=C(Nc1cccnc1)c1cc([N+](=O)[O-])ccc1Cl`, the percent response was 6% (inactive).

Take `CC(=O)Nc1ccc(Nc2c3ccccc3nc3ccccc23)cc1`: the percent response is 3% (inactive).

As for `O=C(NCCCN1CCCCCC1)C1CC(=O)N(C2CCCC2)C1` (centres undefined), the percent response was 31% (active).

Take `CCN1CCN(c2ccc(S(=O)(=O)N3CCCCC3)cc2NC(=O)Cc2c(Cl)cccc2Cl)CC1`: the percent response is 24% (active).

Take `O=C(NC1=NCCS1)[C@H](Cc1ccccc1)N1C(=O)c2ccccc2C1=O`: the percent response is 0% (inactive).

With `CCOc1ccc(C(=O)Nc2c3c(nn2-c2ccccc2)CS(=O)(=O)C3)cc1`, the percent response was 6% (inactive).

In the case of `CN(C(=O)CN1C(=O)CCSc2ccc(S(=O)(=O)N3CCCC3)cc21)c1ccccc1`, the percent response was 1% (inactive).

Regarding `COc1ccc(S(=O)(=O)NCCc2cc3ccc(C)c(C)c3[nH]c2=O)cc1`, the percent response was 1% (inactive).

As to `COc1ccc(Cn2c(=S)[nH]c3cc(C(=O)N4CCCCC4)ccc3c2=O)cc1`, the percent response is -5% (inactive).

`C#CCOCCOCCOCCNc1nc(N2CCN(C(=O)[C@H](CCC(=O)O)n3cc(C(N)CO)nn3)CC2)nc(N2CCN(C(=O)[C@H](CCCCN)n3cc(C(N)[C@H](C)CC)nn3)CC2)n1` (some centres undefined): the percent response is 3% (inactive).

Turning to `O=C(Nc1nc2ccc([N+](=O)[O-])cc2s1)c1ccc(S(=O)(=O)N2CCCc3ccccc32)cc1`, the percent response is -5% (inactive).

As to `O=C(NCCN1CCOCC1)[C@H](Cc1ccccc1)N1C(=O)c2ccccc2C1=O`, the percent response was 26% (active).

As for `CC1(C)C=Cc2c(ccc3c2OC[C@@H](c2ccc(O)cc2O)C3)O1`, the percent response is 2% (inactive).
